Lassa entry inh = qHTS for Inhibitors of binding or entry into cells for Lassa Virus; Lassa virus pseudotype entry inhibition, cell reporter; Potency, µM (top dose mostly 37.9 µM), most hits filed as inhibitors; 300,000 tested, 1.2% active; calls by dose curve; tested in HEK293 cells; also: nearly all actives have a fitted effect of over 50% in size
RE007 growth inh = qHTS Assay for Inhibitors of the HIV-1 protein Vpr. S. pombe RE007 Vpr strain, BacTiter-Glo ATP luminescence, 24 h. Potency, µM (highest dose often 92.2 µM), most hits filed as inhibitors. 360,000 tested, 0.21% active; active = well fitted falling curve with a large enough effect; inconclusive = small, poorly fitted or top-dose-only effect; inactive = no such curve, though single readings can be large or run the other way; also: nearly all actives have a fitted effect of over 50% in size
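Fission yeast RE007 carrying one integrated HIV-1 vpr copy, seeded at OD 0.01 in PMG+AL medium with 23 nL pinned compound. Grown 24 h at 30 degrees; viability read by BacTiter-Glo luminescence after 5 min.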
Sm TGR block = qHTS Assay for the Inhibitors of Schistosoma Mansoni Peroxiredoxins. Schistosoma mansoni thioredoxin glutathione reductase (TGR), Q962Y6. purified TGR, DTNB reduction, TNB absorbance 405 nm. Potency, µM (top dose mostly 114 µM), actives largely listed as inhibitors. 360,000 tested, 3% active. AID 485364, 2010; also: nearly all actives have a fitted effect of over 60% in size
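Kinetic colorimetric format: TGR-catalysed, NADPH-driven DTNB reduction monitored via TNB absorbance. Enzyme dispensed at 20 nM; compound exposure 15 min at room temperature before reaction start.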
MARV entry inh = qHTS for inhibitors of binding or entry into cells for Marburg Virus; Marburg virus pseudotyped entry inhibition, cell reporter; Potency, µM (highest dose often 37.8 µM), actives largely listed as inhibitors; 300,000 tested, 1.8% active; calls by dose curve; tested in HEK293 cells
FMDV antiviral = High Throughput Screening for Foot and Mouth Disease Virus Antivirals | 410,000 tested, 1.2% active | AID 1159524, 2015 | Potency, µM (titrated, usually from 57.9 µM), most hits filed as inhibitors | FMDV antiviral cell-based qHTS; calls by dose curve; tested in HEK293T cells; also: read-out not given here; nearly all actives have a fitted effect of over 45% in size
HCV inh = qHTS Assay for Inhibitors of Hepatitis C Virus (HCV) | Huh7.5.1 HCVcc-Cre infection, luciferase reporter, 44 h | Potency, µM (highest dose often 41.8 µM), hits mostly inhibitors | 340,000 tested, 3.4% active | AID 651820, 2012
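A cell-based infection assay in which seeded cells (1,000 per well) receive test compound after 4 h, are inoculated with HCVcc-Cre at approximately 0.5 moi, and are incubated 44 h before luminescence detection.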
A number is an active result; n = inactive; u = inconclusive; x = no result shown; [ ] = dose if it differs, or a comment. A selection: hits, their analogues and other compounds. The true share with any hit is near 7.2%. Unless noted, calls follow the shape of the dose curve; as a rule, active = well fitted curve in the direction sought with a large enough effect; inconclusive = small, poorly fitted or top-dose-only effect, or another doubt; inactive = no such curve, though single readings can be large; an effect the other way counts as inactive or inconclusive.

SMILES	Lassa entry inh	RE007 growth inh	Sm TGR block	MARV entry inh	FMDV antiviral	HCV inh
CCOc1ccccc1CNC(=O)Cn1nc(C)c2c(C)n(-c3ccc(C)cc3)nc2c1=O	x	n	n	x	16µM	2.8µM
Cc1ccccc1-c1noc(-c2ccc(O)cc2)n1	u	u	n	u	x	14µM
CC(C)C(=O)N[C@H]1CCCN1C(=O)/C=C\c1ccccc1	x	x	x	n	x	x
COc1ccc(C(=O)NCc2ccc3[nH]c(C)cc3c2)cc1OC	x	n	14µM	x	n	n
CCCCOc1ccc(Cl)cc1CSc1nnc(C)n1N	n	n	n	n	n	u
COCCCNCCCCOc1cccc(Br)c1	n	n	n	u	n	u
O=C1CCCC2=C1[C@H]1O[C@](CCCCN3C(=O)c4ccccc4C3=O)(Cc3c1ccc1ccccc31)O2	x	x	x	n	x	x
CC1CCCCC12NC(=O)N(CC(=O)N1CCN(Cc3ccc(C#N)cc3)CC1)C2=O (configuration not stated)	x	n	n	x	u	10µM
CCC(C)n1c(SCc2ccc([N+](=O)[O-])cc2)nc2ccsc2c1=O (configuration not stated)	u	n	n	12.6µM	u	10µM
O=C(/C=C/c1ccco1)NCC1(c2ccccc2)CCCC1	n	n	7.94µM	n	n	n
Cc1ccnc(NC(=O)c2cccc(S(=O)(=O)N3CCN(c4ccc(F)cc4)CC3)c2)c1	n	n	n	u	n	10µM
CSc1nc(Cl)c(Cc2ccc(OCC(C)C)cc2)c(N2CCOCC2)n1	x	n	n	n	u	11.2µM
COc1ccc(C2=C(Nc3ccc(Br)c(C)c3)c3ccccc3C2=O)cc1	n	x	n	n	28µM	x
CC(C)C1C(=O)N(Cc2cn(CCC3OCCCO3)nn2)CCS(=O)(=O)N1Cc1ccc(-c2ccc(F)nc2)cc1 (configuration not stated)	x	n	x	u	n	x
Cc1cnc(C(=O)Nc2ccccc2-n2cccc2)cn1	n	n	50µM	n	n	n
CC(=O)c1cccc(NC(=O)c2sc3nc4n(c(=O)c3c2C)CCCC4)c1	n	n	n	u	n	n
CCCCCCCCOC(=O)C1=C(C)Nc2nnnn2C1c1cccs1 (configuration not stated)	u	32µM	n	u	u	n
CNC(=O)c1cncc(C=Cc2c(C)cccc2C)c1	n	x	x	x	x	x
CC(O)c1nc2ccccc2n1Cc1ccccc1 (configuration not stated)	x	n	5.6µM	x	n	n
CC(C)(C)c1ccc(S(=O)(=O)N[C@H]2CC[C@@H](n3cc(C(=O)N4CCCC4)nn3)CC2)cc1	x	x	x	x	n	x
Nc1ncnc2c1c(I)cn2C1OC(CO)C(O)C1O (configuration not stated)	x	x	x	x	n	x
Nc1cc(N)nc(SCC(=O)NCc2ccco2)n1	n	n	n	n	n	n
CC(=O)Nc1cc([As](=O)(O)O)ccc1O	n	n	7.1µM	n	n	n[8.37 µM]
O=c1c2cnn(-c3ccccc3)c2nc(-c2ccco2)n1-c1ccccc1	u	n	n	u	14µM	13µM
Cn1c(=O)c2cc(C(=O)N3CCN(c4cccc(C(F)(F)F)c4)CC3)sc2c2ccccc21	n	x	n	n	n	x
SMILES	Lassa entry inh	RE007 growth inh	Sm TGR block	MARV entry inh	FMDV antiviral	HCV inh
CC(OC(=O)c1cccc(Cl)c1)C(=O)NC1CCCCC1C (configuration not stated)	n	n	n	n	n	n
CN(Cc1ccc(OCC(O)CN(C)Cc2ccccc2)cc1)Cc1nccn1C (configuration not stated)	x	n	n	x	n	n
O=C(CCN1CCCCC1)Nc1ccc(Br)cc1C(=O)c1ccccc1	n	n	n	12.6µM	n	u
Cc1ccc(Cn2c(N)nc3ccccc32)cc1	n	n	n	u	n	10µM
CCN1CCCC(C2NC3CCCCC3S2)C1 (configuration not stated)	x	x	x	n	x	x
COc1ccccc1CN1C(=O)[C@@H]2Cc3c([nH]c4ccccc34)C(C)(C)N2C1=O	x	x	x	x	28.2µM	x
O=[N+]([O-])c1ccc(N2CCCNCC2)c2ncccc12	x	n	n	x	n	u
CC1CCN(S(=O)(=O)c2cccc(C(=O)NCc3ccco3)c2)CC1	n	n	n	n	n	n
N#C/C(=C\Nc1ccccc1O)c1nc2ccccc2o1	u	n	n	u	u	10µM
COc1cccc(CN2C(=O)[C@H]3Cc4c([nH]c5ccccc45)C(C)(C)N3C2=O)c1	x	x	x	x	35.5µM	x
COc1ccc2c(c1)c(=O)c(C(=O)c1ccc(C)cc1)cn2Cc1ccccc1F	u	x	n	11µM	n	x
Cc1cc(C(=O)NNC(=S)NCc2ccco2)n(C)n1	n	n	22µM	n	n	n
CCN(CC)S(=O)(=O)c1ccc(OC)c(NC(=O)/C=C/c2ccco2)c1	x	n	3.16µM	x	n	u
Oc1ccc(/C=N/Nc2nc(-c3cccnc3)nc3ccccc23)c(O)c1	x	n	n	x	n	11µM
Cc1cnc(C(=O)Nc2ccccc2F)cn1	n	n	n	n	n	n
COc1ccc(NC(=O)c2c(C)oc3ccc(O)c(CN4CCCCCC4)c23)cc1Cl	u	x	n	4.5µM	n	x
N#CCOc1nc(N2CCCCC2)nc(N2CCCCC2)n1	x	n	n	x	u	14.1µM
CC(C(=O)NCc1ccccc1)N1Cc2ccccc2C1=O (configuration not stated)	n	x	n	x	n	x
CCn1nc(C)c(CN2CCC3(CCC(CNC(=O)c4ccccc4)O3)CC2)c1C (configuration not stated)	x	x	x	x	n	x
COc1ccc(CN(C)CC(O)COc2ccc(-c3ccccc3)cc2)cc1OC (configuration not stated)	u	n	n	u	n	7.08µM
COc1cc(OC)c(OC)cc1/C=C/c1cc(C(=O)O)c2ccccc2n1	x	n	n	x	n	n
O=C(NCc1ccco1)c1ccc(S(=O)(=O)c2cccc(S(=O)(=O)N3CCOCC3)c2)cc1	n	n	50µM	n	n	n
COc1ccc(/C=C/C(=O)O)cc1	x	n	x	x	n	0.79µM
OCc1nc2ccccc2n1Cc1ccc(Cl)cc1	n	n	n	n	n	n
Cc1ccc(-c2ccc(CCC(=O)O)n2-c2ccc(C)c(Cl)c2)cc1	n	x	18µM	n	n	x
COC(=O)C1CCN(c2nc3ccccc3nc2[C@@H](C#N)C(=O)NCCc2ccccc2)CC1	x	x	x	n	x	x
COC(=O)[C@@H]1[C@@H](c2ccccc2)NC(=O)N(CCc2cc(OC)c(OC)c(OC)c2)[C@@H]1C	x	x	x	n	x	x
